Measurements reported in PubChem BioAssay (NCI).
Compounds without any hit were thinned out: in the full panel of roughly 83,000, 20% have a hit.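 Cell lines were cultured in 96-well plates, exposed to a single compound concentration, and assessed for percent growth 48 hours later.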 The source made the active and inactive calls. How the source made its calls: active means growth percent below 10; inactive means the rest.

How the values were obtained:
Test in all cases: NCI-60 one-dose screen, 48 h (100 = growth as untreated, 0 = no growth, -100 = all killed)
Conditions in all cases: 10 µM unless noted
[1] = test system: NCI-H23 lung
[2] = test system: NCI-H226 lung
[3] = test system: NCI-H322M lung
[4] = test system: HOP-62 NSCLC
[5] = test system: NCI-H460 lung
[6] = test system: HOP-92 NSCLC
[7] = test system: NCI-H522 lung
[8] = test system: A549/ATCC NSCLC
[9] = test system: 786-0 renal
[10] = test system: COLO 205 colon

Measured: growth

COc1ccc(C(=O)C(CN(C)C)c2ccccc2)cc1 (stereo not drawn)
active: [6] -4.35% | [7] -73.9% | [9] -36.2%
inactive: [1] 13.2% | [2] 71.5% | [3] 96% | [4] 83.6% | [5] 47.7% | [8] 72.6% | [10] 22.8%

COc1c(C(=O)/C=C/c2ccc(C)o2)c(O)cc2occc12
inactive: [1] 79.5% | [2] 75.3% | [3] 97.2% | [4] 59.2% | [5] 70.1% | [6] 68% | [7] 41.8% | [8] 58.8% | [9] 99.1% | [10] 104%

Cc1ccc(-c2nc3ccccc3c(=O)n2/N=C/c2cccc3ccccc23)cc1
inactive: [1] 77.6% | [2] 79.2% | [3] 54.7% | [4] 83.1% | [5] 69.1% | [6] 74.2% | [7] 53.4% | [8] 80.1% | [9] 87.3% | [10] 73.8%

CCC(=O)NC(O)C(Cl)(Cl)C(C)Cl (stereo not drawn)
inactive: [1] 96.3% | [2] 95.7% | [3] 99.6% | [4] 102% | [5] 109% | [6] 88.1% | [7] 102% | [8] 97.5% | [9] 101% | [10] 114%

C=C(C)C1CCC2(C(=O)O)CCC3(C)C(CCC4C5(C)CCC(O)C(C)(C)C5CCC43C)C12 (stereo not drawn)
inactive: [2] 33.2%
active: [1] -50.3% | [3] 6.5% | [4] -59.1% | [5] -22.5% | [6] -26.2% | [7] 1.49% | [8] -53.5% | [9] -66.5% | [10] -45.3%

COc1cc(NC(C)CCCN)c2ncccc2c1Oc1ccc(Cl)cc1 (stereo not drawn)
active: [10] 6.98%
inactive: [1] 87.4% | [2] 75% | [3] 64.5% | [4] 77.7% | [5] 83.8% | [6] 43.4% | [7] 87.9% | [8] 87.9% | [9] 67.3%

CCc1ccc2c(c1)N(CCO)C1=C(C(=O)OC1)C2c1cccc(Br)c1 (stereo not drawn)
inactive: [1] 40.9% | [2] 39.5% | [3] 38.9% | [4] 31% | [5] 11.2% | [6] 75.6% | [8] 29.2% | [9] 34.4%
active: [7] -26.3% | [10] 5.9%

O=C1C=CC(=O)N1CO
inactive: [1] 124% | [2] 113% | [3] 117% | [4] 115% | [5] 123% | [6] 120% | [7] 103% | [8] 109% | [9] 113% | [10] 149%

COc1cc2c(cc1C)NC(=O)/C2=C\c1c[nH]c2ccccc12
inactive: [1] 79.9% | [2] 84% | [3] 65.8% | [4] 75.2% | [5] 40.6% | [6] 50.1% | [7] 54.7% | [8] 52.5% | [9] 65.4% | [10] 91.1%

CCN(CC)Cc1cc(Nc2ccnc3cc(Cl)ccc23)cc(-c2ccc(Cl)cc2)c1O
inactive: [1] 24% | [2] 17.6% | [7] 35.3% | [8] 20.7% | [9] 55% | [10] 55.8%
active: [3] 5.72% | [4] -46.1% | [5] 3.23% | [6] -8.91%

CCOC(=O)C1=C(C)NC(SCc2nnc(-c3ccc(Cl)cc3)o2)=NC1c1ccc(Br)cc1 (stereo not drawn)
inactive: [1] 75.7% | [2] 78.9% | [3] 86.4% | [4] 86.9% | [5] 80.4% | [6] 57.8% | [7] 67.6% | [8] 62.4% | [9] 84.9% | [10] 77.6%

COc1cc(C2CC(c3cccc(Nc4ccnc5cc(Cl)ccc45)c3)=NN2c2ccc(Cl)cc2)cc(OC)c1OC (stereo not drawn)
inactive: [1] 73.8% | [2] 70.6% | [3] 81.4% | [4] 76.7% | [5] 36.4% | [6] 37.5% | [7] 40.6% | [8] 57% | [9] 54.5% | [10] 80.9%

COc1cc(Nc2ccnc3ccc(Br)cc23)cc(OC)c1OC
inactive: [1] 53.8% | [2] 78.8% | [3] 63.5% | [4] 23.2% | [6] 49% | [8] 37.5% | [10] 39%
active: [5] 7.02% | [7] -17.8%

O=C(c1ccc(C(F)(F)F)c(Cl)c1)N(Cc1ccc(Cl)cc1)c1ccc(-c2cc(C(F)(F)F)[nH]n2)c(O)c1
active: [1] 6.5% | [2] -5.3% | [4] -4.7% | [5] 6.77% | [6] -15.6% | [7] -1.27% | [9] 3.06% | [10] -73.8%
inactive: [3] 14.4% | [8] 12.8%

COc1ccc(C2C=C(c3ccc(Cl)cc3)N=C3SC=CN32)cc1 (stereo not drawn)
inactive: [1] 101% | [2] 112% | [3] 133% | [4] 108% | [5] 103% | [6] 86.4% | [7] 113% | [8] 104% | [9] 97.8% | [10] 109%

CC(=O)[C@@]1(O)[C@H](C)C[C@H]2[C@@H]3C=C(C)C4=Cc5c(cnn5-c5ccccc5)C[C@]4(C)[C@H]3[C@@H](O)C[C@@]21C
inactive: [1] 32.4% | [2] 63.3% | [3] 75.9% | [4] 34.8% | [6] 13.2% | [8] 14.5%
active: [5] -20.5% | [7] -2.67% | [9] -9.28% | [10] -23.8%

COc1ccc(/C(=C\c2ccc3c(c2)OCO3)C(=O)Nc2nc3ccccc3s2)cc1
inactive: [1] 106% | [2] 97.6% | [3] 94.4% | [4] 95.5% | [5] 110% | [6] 104% | [7] 81.5% | [8] 93.9% | [9] 97.2% | [10] 110%

COC(=O)c1cc(Cl)cc([N+](=O)[O-])c1O
inactive: [1] 111% | [2] 97.9% | [3] 115% | [4] 104% | [5] 116% | [6] 83.8% | [7] 99.5% | [8] 105% | [9] 108% | [10] 115%

O=C(Nc1ccc(Cl)c(C(F)(F)F)c1)c1ccc(Nc2ccc(Cl)nn2)cc1
inactive: [1] 48.4% | [2] 84.2% | [3] 92.9% | [4] 86.1% | [5] 74% | [6] 82.8% | [7] 62% | [8] 44.3% | [9] 50.9% | [10] 81.6%

CCCOC(=O)C1c2cc3c(cc2CC(C)C1C(=O)OCCC)OCO3 (stereo not drawn)
inactive: [1] 85.8% | [2] 94.1% | [3] 80.9% | [4] 95.3% | [5] 103% | [6] 70.3% | [7] 70% | [8] 92.6% | [9] 94.5% | [10] 121%

COc1ccc(C2CC(c3cccc(Nc4ccnc5cc(Cl)ccc45)c3)=NN2c2ccc(Cl)cc2)cc1 (stereo not drawn)
inactive: [1] 84.4% | [2] 83.6% | [3] 72.4% | [4] 88.7% | [5] 47.6% | [6] 68.5% | [7] 90.4% | [8] 70.6% | [9] 74.4% | [10] 73.9%

Nc1nc(N)c2c(n1)NC(c1sc(Cl)nc1Cl)CC(c1ccc3c(c1)OCO3)=N2 (stereo not drawn)
active: [7] -28.3% | [10] 7.12%
inactive: [1] 39.9% | [2] 82.7% | [3] 72.6% | [4] 34.5% | [5] 13.2% | [6] 56% | [8] 36.4% | [9] 38.1%

COCCn1c(Nc2ccc(C(=O)NO)cc2)nc2ccccc21
inactive: [1] 72.8% | [2] 89.6% | [3] 76.5% | [4] 74.8% | [5] 56.7% | [6] 27.7% | [7] 30.9% | [8] 69.2% | [9] 84.4% | [10] 50.7%

O=C1C(Cl)=C(N/N=c2/[nH][nH]/c(=N/NC3=C(Cl)C(=O)c4ccccc4C3=O)c3ccccc23)C(=O)c2ccccc21
inactive: [1] 82.5% | [2] 74.8% | [3] 58.4% | [5] 81.4% | [6] 117% | [7] 30.1% | [8] 94.6% | [9] 96% | [10] 52.5%
active: [4] -10.5%

COCCCNCC(=O)Nc1c(C)cccc1C
inactive: [1] 110% | [2] 106% | [3] 139% | [4] 107% | [5] 116% | [6] 103% | [7] 112% | [8] 96.7% | [9] 93.8% | [10] 109%

Oc1ccc(-c2cnc(-c3ccccc3)[nH]2)c(O)c1
active: [4] -12.1%
inactive: [1] 108% | [2] 86.2% | [3] 94.9% | [5] 110% | [6] 58.7% | [7] 99.8% | [8] 24.8% | [10] 117%

Nc1ccc(N(O)/C=C2\C=CC=CC2=O)cc1N
inactive: [1] 82.7% | [2] 103% | [3] 110% | [4] 95.7% | [5] 119% | [6] 91.3% | [7] 72.7% | [8] 94.4% | [9] 92.3% | [10] 114%

CN(C)c1ccc(Nc2c3ccccc3nc3ccccc23)cc1
active: [2] -38.3% | [5] -26.6% | [6] -7.43% | [9] 9.08% | [10] -51.7%
inactive: [1] 16% | [3] 15.5% | [4] 32.6% | [7] 20.4% | [8] 14.2%
